Screening data: PubChem, Broad Institute
In the library only some 7.8% were active in any assay of this set; here they are far more common.
Shh pathway inh – Hedgehog pathway signaling inhibitors, primary screen, luminescence, Shh-LIGHT2 cells, Gli-luciferase | Shh-LIGHT2 Gli-luciferase reporter, 30 h | hit rate 2.1% among 22,000 | inhibition, % (no concentration beside the values) | AID 2313, 2010;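 active = mean inhibition across valid replicates above about 65%, limit read from the data; inconclusive = mean under the limit, yet half or more replicates past it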;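 also: pathway switched on by Shh-conditioned medium diluted 1 in 25 in low serum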
NOMO-1 viab – NOMO-1 AML cell viability reduction, primary screen, STK33 inhibitor project, CellTiter-Glo luminescence | NOMO-1 AML viability, 72 h | inhibition, % (concentration not given with the values) | hit rate 7.5% among 37,000 | AID 2330, 2010; in the data active = inhibition above about 80%; inconclusive = no clear call, values can overlap the other calls
MITF inh – inhibitors of MITF, primary screen, MITF inhibitor project, cell-based, luminescence; TRPM1 promoter luciferase, 24 h; inhibition, % (concentration not given with the values); hit rate 0.28% among 37,000; in the data active = inhibition above about 85%; inconclusive = no clear call, values can overlap the other calls; inactive = below about 68%;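 also: human melanocyte line stably carrying TRPM1 promoter luciferase reporter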
Hits are given with their value; . = inactive; ? = inconclusive; / = not tested or not shown.

SMILES | Shh pathway inh | NOMO-1 viab | MITF inh
C[C@H](CO)N1C[C@H](C)[C@@H](CN(C)Cc2ccc(Oc3ccccc3)cc2)Oc2c(NC(=O)Nc3ccccc3)cccc2C1=O | . | 84.9 | .
C[C@@H]1CN([C@H](C)CO)C(=O)c2cccc(NC(=O)CCCCCC(=O)Nc3ccccc3N)c2O[C@@H]1CN(C)Cc1ccc(Oc2ccccc2)cc1 | / | 139.8 | .
Clc1cccc(Cl)c1-c1cc(-c2ccccn2)on1 | . | . | .
CC(=O)O[C@@H]1C=C[C@@]2(C)C(C[C@@H](OC(C)=O)[C@@]3(C)C4=CC(=O)O[C@@H](c5ccoc5)[C@]4(C)CCC23)C1(C)C (some centres not stated) | . | 106 | 91
C[C@@H]1CN([C@@H](C)CO)C(=O)c2cc(NC(=O)Nc3ccc(C(F)(F)F)cc3)ccc2O[C@@H]1CN(C)C(=O)Nc1ccc2c(c1)OCO2 | . | 102 | .
C[C@@H]1CCCCO[C@H](CN(C)Cc2ccc(C(=O)Nc3ccccc3N)cc2)[C@@H](C)CN([C@H](C)CO)C(=O)c2cc(NS(C)(=O)=O)ccc2O1 | / | . | .
Cc1ccc(S(=O)(=O)Nc2ccc3c(c2)CC(=O)N([C@@H](C)CO)C[C@@H](C)[C@@H](CN(C)Cc2ccc(-c4ccccc4)cc2)O3)cc1 | . | 124 | .
CCOC(=O)c1ccccc1NC(=O)C(C)Oc1cc(C)c(Cl)c(C)c1 (configuration not stated) | / | . | .
O=C(COc1ccc(Cl)cc1)NCc1n[nH]c(=S)n1-c1cccc(Cl)c1 | / | . | .
CC1=CC(=O)C2=C(C)CC[C@@H]3[C@H](OC(=O)[C@H]3C)[C@@H]12 | . | . | .
C[C@H](CO)N1C[C@H](C)[C@H](CN(C)Cc2ccc(Cl)c(Cl)c2)Oc2c(NC(=O)CCCCCC(=O)Nc3ccccc3N)cccc2C1=O | / | 113.9 | .
C[C@@H]1CN([C@H](C)CO)C(=O)c2cc(NS(C)(=O)=O)ccc2O[C@@H]1CN(C)Cc1ccc(Oc2ccccc2)cc1 | . | . | .
C[C@@H]1CN([C@@H](C)CO)C(=O)c2cccc(NS(=O)(=O)c3ccc(Cl)cc3)c2O[C@@H]1CN(C)Cc1ccc(Oc2ccccc2)cc1 | . | 88 | .
Cc1ccc(S(=O)(=O)N(C)C[C@@H]2Oc3ccc(NC(=O)Nc4cccc5ccccc45)cc3C(=O)N([C@H](C)CO)C[C@H]2C)cc1 | . | . | .
C[C@@H]1CN([C@H](C)CO)C(=O)c2cc(NC(=O)Nc3ccc(C(F)(F)F)cc3)ccc2O[C@@H]1CN(C)CC1CCCCC1 | / | 126.2 | .
COc1ccc(NC(=O)Nc2ccc3c(c2)C(=O)N([C@@H](C)CO)C[C@H](C)[C@H](CN(C)C(=O)Nc2ccc4c(c2)OCO4)O3)cc1 | . | . | .
COc1ccc(NC(=O)Nc2cccc3c2O[C@H](CN(C)Cc2ccc(C(F)(F)F)cc2)[C@H](C)CN([C@@H](C)CO)C3=O)cc1 | . | . | .
C[C@H]1CN([C@@H](C)CO)C(=O)Cc2cc(NC(=O)Nc3ccc(C(F)(F)F)cc3)ccc2O[C@@H]1CN(C)C(=O)NC1CCCCC1 | . | . | .
COc1ccc(C)cc1S(=O)(=O)N(C)CC(=O)N1CCN(c2ccccc2F)CC1 | / | . | .
Cc1ccc2oc(-c3ccccc3)c(CN3CCOCC3)c(=O)c2c1 | . | . | .
CC(=O)CCc1c(C)[nH]c2ccccc2c1=O | / | . | .
COc1ccc(-c2nnc3c4ccccc4c(C)nn23)cc1S(N)(=O)=O | / | . | .
O=C(CCc1nc(-c2ccccc2)no1)Nc1ccc([N+](=O)[O-])cc1 | / | . | .
C[C@H]1CN([C@@H](C)CO)C(=O)Cc2cc(NC(=O)CCCCCC(=O)Nc3ccccc3N)ccc2O[C@@H]1CN(C)CC1CCCCC1 | / | 102.0 | .
COc1ccc(Cl)cc1NC(=O)CSc1nnc(-c2ccccc2F)n1C | / | . | .
SMILES | Shh pathway inh | NOMO-1 viab | MITF inh
C[C@@H]1CN([C@H](C)CO)C(=O)c2cccc(NC(=O)CCCCCC(=O)Nc3ccccc3N)c2O[C@H]1CN(C)Cc1ccc2c(c1)OCO2 | / | 122.5 | .
CN(CC(O)Cn1c2ccccc2c2ccccc21)S(C)(=O)=O (configuration not stated) | / | . | .
CC(C)NC(=O)N(C)C[C@H]1Oc2ccc(NC(=O)Nc3ccc(C(F)(F)F)cc3)cc2C(=O)N([C@@H](C)CO)C[C@@H]1C | . | . | .
Cc1cc([N+](=O)[O-])ccc1NC(=O)CSc1nnc(-c2ccc(Cl)cc2Cl)n1C | / | . | .
C[C@H]1CN([C@@H](C)CO)C(=O)Cc2cc(NC(=O)Cc3ccccc3)ccc2O[C@@H]1CN(C)C(=O)NC1CCCCC1 | . | . | .
O=C(O)c1cc(=O)c2ccc(Cl)cc2[nH]1 | . | . | .
COc1ccc(Cc2nnc(SCC(=O)Nc3ccc(OC)cc3)o2)cc1 | . | . | .
CCOC(=O)c1ccc(NC(=O)Cn2c(=O)oc3ccccc32)cc1 | / | . | .
CC1CCCC[C@H]2C(=O)C=C[C@H](O)[C@@H]2CC(=O)O1 (some centres not stated) | . | 108 | .
CCOC(=O)c1cnc(S/C=C/C(=O)c2ccc(Cl)cc2)nc1N | . | 117 | .
CCc1ccccc1NC(=O)CSc1nnc(-c2cc3ccccc3cc2O)n1C | / | . | .
